Results as given in paper PMC7862700, “An all-to-all approach to the identification of sequence-specific readers for epigenetic DNA modifications on cytosine”.

Key:
Assay in all cases: DAPPL (digital affinity profiling via proximity ligation, sequencing); 10 mM Tris-HCl pH 7.5, 50 mM NaCl, 1 mM DTT, 4% glycerol, room temperature, 30 min; GST-TFs on glutathione beads, 16-mer random dsDNA library, 0.1% formaldehyde crosslink after washing; high values mean tight binding
Conditions in all cases: protein: recombinant; tags: N-terminal GST; dsDNA, one strand shown
FLI1 = biological target: T1, FLI1 (Homo sapiens, UniProt Q01543 1-452)
T1 sequence: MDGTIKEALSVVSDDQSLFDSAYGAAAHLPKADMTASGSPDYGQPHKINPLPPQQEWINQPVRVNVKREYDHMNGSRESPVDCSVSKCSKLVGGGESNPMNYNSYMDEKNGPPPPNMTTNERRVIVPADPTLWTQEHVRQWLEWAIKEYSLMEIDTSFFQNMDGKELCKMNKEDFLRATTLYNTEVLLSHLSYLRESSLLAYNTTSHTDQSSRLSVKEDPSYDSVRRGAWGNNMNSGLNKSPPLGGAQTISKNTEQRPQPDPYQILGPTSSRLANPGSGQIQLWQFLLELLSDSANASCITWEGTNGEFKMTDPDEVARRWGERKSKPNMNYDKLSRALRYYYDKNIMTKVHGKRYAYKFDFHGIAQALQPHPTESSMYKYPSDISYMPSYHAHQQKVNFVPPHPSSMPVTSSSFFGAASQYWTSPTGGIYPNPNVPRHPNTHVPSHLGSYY
In short: (§1)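 GST fusions of human transcription factors were expressed in yeast and captured with glutathione beads. Once given DNA barcodes and pooled alongside a tag-only sample, they were incubated for 30 min at room temperature with 200 nmole of a random double-stranded 16-mer DNA library in Tris/NaCl/DTT/glycerol buffer, then washed, crosslinked (0.1% formaldehyde), proximity-ligated, PCR-amplified and sequenced on an Illumina NextSeq500. The binding signal of each hexamer is its read frequency for a factor divided by its frequency for the tag-only sample.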

ELK1 = biological target: T2, ELK1 (Homo sapiens, UniProt P19419 1-428)
T2 sequence: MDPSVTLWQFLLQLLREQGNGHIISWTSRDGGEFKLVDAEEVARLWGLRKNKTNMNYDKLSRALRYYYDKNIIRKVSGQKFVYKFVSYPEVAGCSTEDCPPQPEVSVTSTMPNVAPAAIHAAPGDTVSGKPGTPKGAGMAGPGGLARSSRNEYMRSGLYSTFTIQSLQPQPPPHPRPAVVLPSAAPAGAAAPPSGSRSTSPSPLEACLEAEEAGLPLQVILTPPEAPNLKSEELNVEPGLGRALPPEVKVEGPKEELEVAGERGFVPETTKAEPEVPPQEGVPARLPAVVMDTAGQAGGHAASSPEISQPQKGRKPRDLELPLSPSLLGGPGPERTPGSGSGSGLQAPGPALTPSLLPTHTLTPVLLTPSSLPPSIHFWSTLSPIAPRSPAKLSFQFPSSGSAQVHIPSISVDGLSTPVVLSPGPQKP
In short: as §1

GABPA = biological target: T3, GABPA (Homo sapiens, UniProt Q06546 1-454)
T3 sequence: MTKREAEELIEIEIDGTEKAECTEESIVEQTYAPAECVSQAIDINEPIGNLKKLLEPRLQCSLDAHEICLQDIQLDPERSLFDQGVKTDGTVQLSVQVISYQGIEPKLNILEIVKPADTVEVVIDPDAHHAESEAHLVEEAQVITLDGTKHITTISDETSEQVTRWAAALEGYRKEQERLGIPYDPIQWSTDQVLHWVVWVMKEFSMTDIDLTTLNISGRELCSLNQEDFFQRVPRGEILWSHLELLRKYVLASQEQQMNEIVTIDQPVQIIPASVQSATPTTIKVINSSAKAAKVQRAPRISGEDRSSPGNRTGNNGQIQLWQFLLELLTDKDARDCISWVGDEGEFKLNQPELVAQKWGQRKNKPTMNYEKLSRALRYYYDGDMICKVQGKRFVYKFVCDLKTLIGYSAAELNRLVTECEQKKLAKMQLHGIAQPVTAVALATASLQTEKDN
In short: as §1

ERG = biological target: T4, ERG (Homo sapiens, UniProt P11308 1-479)
T4 sequence: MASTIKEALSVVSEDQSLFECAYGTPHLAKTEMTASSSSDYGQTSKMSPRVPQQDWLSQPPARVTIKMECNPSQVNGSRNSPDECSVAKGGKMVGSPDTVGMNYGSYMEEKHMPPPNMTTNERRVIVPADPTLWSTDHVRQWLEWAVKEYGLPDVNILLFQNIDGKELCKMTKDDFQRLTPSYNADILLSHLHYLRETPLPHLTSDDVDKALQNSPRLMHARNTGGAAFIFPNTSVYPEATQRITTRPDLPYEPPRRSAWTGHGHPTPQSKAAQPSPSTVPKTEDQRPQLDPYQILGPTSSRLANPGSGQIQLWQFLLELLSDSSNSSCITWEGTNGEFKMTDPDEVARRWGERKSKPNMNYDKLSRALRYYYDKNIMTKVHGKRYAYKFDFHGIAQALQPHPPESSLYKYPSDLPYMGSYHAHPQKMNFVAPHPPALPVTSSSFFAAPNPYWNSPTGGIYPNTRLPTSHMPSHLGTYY
In short: as §1

ELF1 = ELF1 (Homo sapiens, UniProt P32519 1-619)
ELF1, sequence (P32519 whole entry): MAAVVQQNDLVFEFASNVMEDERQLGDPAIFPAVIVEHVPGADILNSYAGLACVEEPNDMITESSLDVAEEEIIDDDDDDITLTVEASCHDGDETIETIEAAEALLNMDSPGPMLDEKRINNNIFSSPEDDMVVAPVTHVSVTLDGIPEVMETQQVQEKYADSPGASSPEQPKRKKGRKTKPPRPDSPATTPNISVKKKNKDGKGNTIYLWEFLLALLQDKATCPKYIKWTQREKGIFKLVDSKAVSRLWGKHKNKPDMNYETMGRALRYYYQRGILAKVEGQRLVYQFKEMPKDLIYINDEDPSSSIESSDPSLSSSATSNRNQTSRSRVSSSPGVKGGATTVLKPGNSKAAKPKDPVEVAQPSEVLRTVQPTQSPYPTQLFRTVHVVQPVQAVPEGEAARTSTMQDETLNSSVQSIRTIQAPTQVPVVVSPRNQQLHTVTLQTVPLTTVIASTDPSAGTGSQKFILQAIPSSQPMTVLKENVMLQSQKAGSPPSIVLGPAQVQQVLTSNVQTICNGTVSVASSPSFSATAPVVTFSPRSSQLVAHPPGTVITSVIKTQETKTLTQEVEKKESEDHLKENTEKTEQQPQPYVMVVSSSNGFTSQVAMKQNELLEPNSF
In short: as §1

EHF = biological target: T5, EHF (Homo sapiens, UniProt Q9NZC4 1-300)
T5 sequence: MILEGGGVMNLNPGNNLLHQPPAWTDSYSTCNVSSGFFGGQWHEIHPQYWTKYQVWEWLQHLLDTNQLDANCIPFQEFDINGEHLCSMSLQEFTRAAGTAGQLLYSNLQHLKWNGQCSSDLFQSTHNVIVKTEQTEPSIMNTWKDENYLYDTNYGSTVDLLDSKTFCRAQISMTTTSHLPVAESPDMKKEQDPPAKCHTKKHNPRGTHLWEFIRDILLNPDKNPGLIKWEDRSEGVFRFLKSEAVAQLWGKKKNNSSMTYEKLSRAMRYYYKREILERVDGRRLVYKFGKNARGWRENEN
In short: as §1

SPI1 = SPI1 (Homo sapiens, UniProt P17947 1-270)
In short: as §1

SPIB = SPIB (Homo sapiens, UniProt Q01892 1-262)
SPIB, sequence (Q01892 whole entry): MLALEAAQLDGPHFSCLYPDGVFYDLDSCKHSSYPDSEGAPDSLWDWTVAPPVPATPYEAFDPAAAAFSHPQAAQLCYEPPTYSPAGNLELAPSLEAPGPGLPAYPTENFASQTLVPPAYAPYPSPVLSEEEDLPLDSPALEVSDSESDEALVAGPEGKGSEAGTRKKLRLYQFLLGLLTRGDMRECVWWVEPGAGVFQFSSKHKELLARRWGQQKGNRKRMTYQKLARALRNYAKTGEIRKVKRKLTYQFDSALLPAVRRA
In short: as §1

ELK3 = biological target: T6, ELK3 (Homo sapiens, UniProt P41970 1-407)
T6 sequence: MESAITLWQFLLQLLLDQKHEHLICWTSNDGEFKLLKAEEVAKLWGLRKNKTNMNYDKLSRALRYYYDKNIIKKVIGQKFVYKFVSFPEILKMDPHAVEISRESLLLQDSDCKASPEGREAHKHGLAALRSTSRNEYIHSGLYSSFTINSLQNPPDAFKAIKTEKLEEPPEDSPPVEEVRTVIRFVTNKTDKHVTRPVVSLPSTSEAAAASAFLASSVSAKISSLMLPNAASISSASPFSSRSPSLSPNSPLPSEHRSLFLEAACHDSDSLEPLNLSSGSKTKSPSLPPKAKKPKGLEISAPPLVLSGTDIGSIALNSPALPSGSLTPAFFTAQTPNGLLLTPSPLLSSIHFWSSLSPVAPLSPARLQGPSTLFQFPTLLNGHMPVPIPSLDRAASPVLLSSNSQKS
In short: as §1

Sequence	binding signal (FLI1)	binding signal (ELK1)	binding signal (GABPA)	binding signal (ERG)	binding signal (ELF1)	binding signal (EHF)	binding signal (SPI1)	binding signal (SPIB)	binding signal (ELK3)
AACACT	1.27 fold enrichment (6-mer frequency, TF over GST control)	1.38 fold enrichment (6-mer frequency, TF over GST control)	1.32 fold enrichment (6-mer frequency, TF over GST control)	1.31 fold enrichment (6-mer frequency, TF over GST control)	1.32 fold enrichment (6-mer frequency, TF over GST control)	1.35 fold enrichment (6-mer frequency, TF over GST control)	1.36 fold enrichment (6-mer frequency, TF over GST control)	1.31 fold enrichment (6-mer frequency, TF over GST control)	1.23 fold enrichment (6-mer frequency, TF over GST control)
CTGCCT	1.2 fold enrichment (6-mer frequency, TF over GST control)	1.28 fold enrichment (6-mer frequency, TF over GST control)	1.33 fold enrichment (6-mer frequency, TF over GST control)	1.18 fold enrichment (6-mer frequency, TF over GST control)	1.34 fold enrichment (6-mer frequency, TF over GST control)	1.33 fold enrichment (6-mer frequency, TF over GST control)	1.27 fold enrichment (6-mer frequency, TF over GST control)	1.21 fold enrichment (6-mer frequency, TF over GST control)	1.04 fold enrichment (6-mer frequency, TF over GST control)
TATCGT	1.18 fold enrichment (6-mer frequency, TF over GST control)	1.28 fold enrichment (6-mer frequency, TF over GST control)	1.04 fold enrichment (6-mer frequency, TF over GST control)	1.14 fold enrichment (6-mer frequency, TF over GST control)	1.14 fold enrichment (6-mer frequency, TF over GST control)	1.1 fold enrichment (6-mer frequency, TF over GST control)	1.07 fold enrichment (6-mer frequency, TF over GST control)	1.2 fold enrichment (6-mer frequency, TF over GST control)	1.18 fold enrichment (6-mer frequency, TF over GST control)
GATATA	1.12 fold enrichment (6-mer frequency, TF over GST control)	1.06 fold enrichment (6-mer frequency, TF over GST control)	1.15 fold enrichment (6-mer frequency, TF over GST control)	1.13 fold enrichment (6-mer frequency, TF over GST control)	1.09 fold enrichment (6-mer frequency, TF over GST control)	1.18 fold enrichment (6-mer frequency, TF over GST control)	1.09 fold enrichment (6-mer frequency, TF over GST control)	1.06 fold enrichment (6-mer frequency, TF over GST control)	1.17 fold enrichment (6-mer frequency, TF over GST control)
CTATTT	1.7 fold enrichment (6-mer frequency, TF over GST control)	1.67 fold enrichment (6-mer frequency, TF over GST control)	1.74 fold enrichment (6-mer frequency, TF over GST control)	1.77 fold enrichment (6-mer frequency, TF over GST control)	1.58 fold enrichment (6-mer frequency, TF over GST control)	1.85 fold enrichment (6-mer frequency, TF over GST control)	1.76 fold enrichment (6-mer frequency, TF over GST control)	1.81 fold enrichment (6-mer frequency, TF over GST control)	1.85 fold enrichment (6-mer frequency, TF over GST control)
ATAGAT	1.16 fold enrichment (6-mer frequency, TF over GST control)	1.14 fold enrichment (6-mer frequency, TF over GST control)	1.17 fold enrichment (6-mer frequency, TF over GST control)	1.11 fold enrichment (6-mer frequency, TF over GST control)	1.23 fold enrichment (6-mer frequency, TF over GST control)	1.17 fold enrichment (6-mer frequency, TF over GST control)	1.07 fold enrichment (6-mer frequency, TF over GST control)	1.16 fold enrichment (6-mer frequency, TF over GST control)	1.23 fold enrichment (6-mer frequency, TF over GST control)
GCACTA	1.18 fold enrichment (6-mer frequency, TF over GST control)	1.2 fold enrichment (6-mer frequency, TF over GST control)	1.23 fold enrichment (6-mer frequency, TF over GST control)	1.11 fold enrichment (6-mer frequency, TF over GST control)	1.16 fold enrichment (6-mer frequency, TF over GST control)	1.21 fold enrichment (6-mer frequency, TF over GST control)	1.19 fold enrichment (6-mer frequency, TF over GST control)	1.3 fold enrichment (6-mer frequency, TF over GST control)	1.23 fold enrichment (6-mer frequency, TF over GST control)
